This is an account of results in PubChem BioAssay (NCI).

Some test systems named below: SK-MEL-2 melanoma; EKVX NSCLC; SN12C renal; UO-31 renal; TK-10 renal; ACHN renal; A498 renal; CCRF-CEM leukemia; SR leukemia; RPMI-8226 leukemia; OVCAR-8 ovarian; OVCAR-5 ovarian; OVCAR-4 ovarian; SK-OV-3 ovarian; IGROV1 ovarian; OVCAR-3 ovarian; HS 578T breast; NCI/ADR-RES ovarian; MOLT-4 leukemia.
Assay in all cases: NCI-60 one-dose screen, 48 h (100 = growth as untreated, 0 = no growth, -100 = all killed)
What all share (conditions): 10 µM unless noted

Molecules are shown by their SMILES. About 83,000 compounds went through this panel and 20% of them were active in at least one assay; those are over-represented in the sample as a whole.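 Plates (96-well) were seeded with cells, treated with compound at one concentration, and incubated for 48 hours before percent growth was determined.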 Values without a mark were called inactive. The source made the active and inactive calls. The calls were made as follows: active = growth percent below 10; inactive = the rest.

`COc1ccc(/C=C(/C(=O)n2cnnn2)c2cc(OC)c(OC)c(OC)c2)cc1`: the growth is 57.6% in the test with SK-MEL-2 melanoma; 46.5% in the test with EKVX NSCLC; 42.6% in the test with SN12C renal; 42.4% with UO-31 renal; 44.9% in the test with TK-10 renal; 48% with ACHN renal. In addition, the growth in the test with A498 renal is 1.86% (active); in the test on CCRF-CEM leukemia, 5.78% (active); with SR leukemia, 14.8%; in the test on RPMI-8226 leukemia, 3.48% (active); in the test with OVCAR-8 ovarian, 22.1%; with OVCAR-5 ovarian it was 41.2%. Further, the growth in the test on OVCAR-4 ovarian was 60.6%; with SK-OV-3 ovarian it was 14.6%; with IGROV1 ovarian it was 41.4%; with OVCAR-3 ovarian, 1.46% (active); with HS 578T breast, 13.5%; in the test with NCI/ADR-RES ovarian it was 12.2%.
Consider `CC(=O)/C(=C/c1ccc([N+](=O)[O-])cc1)C(=O)c1ccccc1`, for which the growth is 89.4% with SK-MEL-2 melanoma; 101% in the test with EKVX NSCLC; 91.6% in the test with SN12C renal; 69.1% in the test with UO-31 renal; 87.8% with TK-10 renal; 83.8% in the test on ACHN renal. Also, the growth in the test with A498 renal is 112%; in the test on CCRF-CEM leukemia, 33.7%; in the test with MOLT-4 leukemia, 21.4%; with SR leukemia, -0.146% (active); in the test with RPMI-8226 leukemia it was 8.32% (active); with OVCAR-8 ovarian it was 94.4%. Also, the growth with OVCAR-5 ovarian was 112%; with SK-OV-3 ovarian, 101%; in the test on IGROV1 ovarian, 82.9%; in the test on OVCAR-3 ovarian, 96.5%; in the test on HS 578T breast it was 92.3%; with NCI/ADR-RES ovarian, 83.7%.
Regarding `C=C(C)[C@@H]1CC[C@]2(COC(C)=O)CC[C@]3(C)[C@H](CC[C@@H]4[C@@]5(C)CCCN(C(C)=O)C(C)(C)[C@@H]5CC[C@]43C)[C@@H]12`, the growth is 61.3% in the test on SK-MEL-2 melanoma; 90% with EKVX NSCLC; 67.5% with SN12C renal; 77% in the test on UO-31 renal; 90.3% with TK-10 renal; 27.9% in the test with ACHN renal. Also, the growth in the test with A498 renal is 108%; in the test on CCRF-CEM leukemia it was 59.9%; with MOLT-4 leukemia, -9.89% (active); with RPMI-8226 leukemia it was -6.5% (active); with OVCAR-8 ovarian, 48.6%; in the test on OVCAR-5 ovarian, 59.2%. For the same compound, the growth was 111% in the test with SK-OV-3 ovarian; 57.6% in the test with IGROV1 ovarian; 88.3% in the test with OVCAR-3 ovarian; 73.3% with HS 578T breast; 66.9% in the test with NCI/ADR-RES ovarian.
For `COc1ccc(/C=C/c2c(C(=O)/C=C/c3ccccc3)c(C)nc3ccccc23)cc1`, the growth was 14.2% with SK-MEL-2 melanoma; 41% in the test on EKVX NSCLC; 23.6% in the test with SN12C renal; -7.16% (active) with UO-31 renal; 25.1% with TK-10 renal; 7.53% (active) in the test on ACHN renal. For the same compound, the growth is 46.6% with A498 renal; 7.45% (active) in the test on CCRF-CEM leukemia; 6.35% (active) in the test with MOLT-4 leukemia; 10.7% in the test on SR leukemia; 0.598% (active) with RPMI-8226 leukemia; 0.97% (active) in the test on OVCAR-8 ovarian. In addition, the growth with OVCAR-5 ovarian was -29.3% (active); in the test with OVCAR-4 ovarian it was 37.2%; in the test with SK-OV-3 ovarian, 63.6%; with IGROV1 ovarian, 6.06% (active); with OVCAR-3 ovarian, -22.4% (active); with HS 578T breast it was 38.2%. Moreover, the growth with NCI/ADR-RES ovarian was 3.63% (active).
As to `OCCNCCNC(Cc1ccc(Cl)cc1)c1ccccc1` (stereo not given), the growth was 86.6% in the test with SK-MEL-2 melanoma; 88.5% in the test with EKVX NSCLC; 92% in the test on SN12C renal; 64.5% with UO-31 renal; 80.8% with TK-10 renal; 95.9% with ACHN renal. In addition, the growth with A498 renal is 90.1%; with CCRF-CEM leukemia, 85.4%; in the test on MOLT-4 leukemia it was 86.4%; in the test on SR leukemia, 88.5%; in the test on RPMI-8226 leukemia, 81.3%; in the test with OVCAR-8 ovarian, 101%. Also, the growth in the test on OVCAR-5 ovarian was 63.6%; in the test on OVCAR-4 ovarian it was 95.6%; in the test with SK-OV-3 ovarian, 81%; in the test with IGROV1 ovarian, 87.3%; in the test on OVCAR-3 ovarian it was 94.5%; in the test with HS 578T breast, 91.5%. In addition, in the test with NCI/ADR-RES ovarian, the growth was 92.2%.
As to `CCOC(=O)c1c(C)nc2ccccc2c1/C=C/c1ccccc1`, the growth in the test with SK-MEL-2 melanoma was 71.7%; with EKVX NSCLC, 63.6%; in the test on SN12C renal it was 88.3%; in the test on UO-31 renal it was 60.7%; in the test with TK-10 renal, 92.5%; with ACHN renal, 72.7%. Also, the growth with A498 renal was 76%; with CCRF-CEM leukemia it was 45.8%; in the test with MOLT-4 leukemia, 23.6%; in the test on SR leukemia, 60.3%; with RPMI-8226 leukemia it was 42.2%; in the test with OVCAR-8 ovarian it was 53.8%. The growth in the test with OVCAR-5 ovarian was 97%; in the test with OVCAR-4 ovarian it was 65%; in the test with SK-OV-3 ovarian it was 91.5%; in the test on IGROV1 ovarian it was 75%; with OVCAR-3 ovarian, 79.6%; with HS 578T breast, 94.8%. The growth in the test on NCI/ADR-RES ovarian was 24.8%.
Regarding `COc1ccc(Cn2cc(C(=O)N=Nc3c(O)[nH]c4c(C)cccc34)nn2)cc1`, the growth in the test with SK-MEL-2 melanoma was 91.9%; in the test on EKVX NSCLC it was 107%; with SN12C renal, 62.1%; in the test with UO-31 renal it was 14.9%; in the test with TK-10 renal, 56.1%; with ACHN renal it was 38.2%. The growth was 101% with A498 renal; 82.8% in the test on CCRF-CEM leukemia; 83.5% with MOLT-4 leukemia; 76.6% in the test on SR leukemia; 90% with RPMI-8226 leukemia; 67.6% in the test with OVCAR-8 ovarian. Besides, the growth in the test with OVCAR-5 ovarian is 93.6%; in the test with OVCAR-4 ovarian it was -28.2% (active); with SK-OV-3 ovarian, 110%; in the test with IGROV1 ovarian it was 84.8%; in the test on OVCAR-3 ovarian, 46.7%; with HS 578T breast it was 84.1%. Moreover, in the test on NCI/ADR-RES ovarian, the growth was 71.2%.
Turning to `CC(C)(C)c1cc(Cl)c(O)c(CNCCO)c1`, the growth is 113% with SK-MEL-2 melanoma; 101% with EKVX NSCLC; 109% in the test on SN12C renal; 99.7% with UO-31 renal; 105% in the test on TK-10 renal; 110% in the test on ACHN renal. In addition, the growth with A498 renal is 89.4%; with CCRF-CEM leukemia, 110%; with MOLT-4 leukemia, 115%; in the test on SR leukemia it was 103%; in the test with RPMI-8226 leukemia, 113%; in the test with OVCAR-8 ovarian, 110%. The growth is 112% in the test on OVCAR-5 ovarian; 110% with SK-OV-3 ovarian; 117% in the test on IGROV1 ovarian; 111% in the test on OVCAR-3 ovarian; 82.7% with HS 578T breast; 109% in the test on NCI/ADR-RES ovarian.
As to `C[C@]1(O)CC(=O)[C@]2(O)C3=C(C=C[C@]2(O)C1)C(=O)c1c(O)cccc1C3=O`, the growth in the test on SK-MEL-2 melanoma is 89.7%; in the test on EKVX NSCLC it was 73.8%; with SN12C renal, 3.18% (active); in the test with UO-31 renal, -96.6% (active); with TK-10 renal, -82.8% (active); in the test with ACHN renal, -100% (active). In addition, the growth with CCRF-CEM leukemia is 0.446% (active); with MOLT-4 leukemia, -12.8% (active); with SR leukemia it was 10.5%; in the test with RPMI-8226 leukemia, -0.202% (active); in the test with OVCAR-8 ovarian, -12.6% (active); in the test on OVCAR-5 ovarian, 38.8%. Also, the growth was -97.9% (active) in the test with OVCAR-4 ovarian; 98.8% with SK-OV-3 ovarian; 27.1% in the test with IGROV1 ovarian; -32.8% (active) with OVCAR-3 ovarian; 71.8% with HS 578T breast; 47.2% with NCI/ADR-RES ovarian.
